The values below come from PubChem BioAssay (Tox21).

Assay [1] concerns the target Acetylcholinesterase (Homo sapiens) (UniProt P22303). The assay is described as follows: Acetylcholinesterase (AChE) small molecule antagonists: colormetric cell-based qHTS assay (AID 1347395). Also: nearly all actives have a fitted effect of over 30% in size. Also: potency is read from the fitted curve at half-maximal effect. An outline of the steps:
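Homogeneous whole-cell format. SH-SY5Y cells seeded overnight, dosed with compound (30 min, 37 C, 5% CO2), then given DTNB/acetylthiocholine cocktail for 90 min at 37 C; colorimetric signal.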
On the technique in general: Quantitative high-throughput screening tests each substance at several concentrations.

Assay [2] shares this target. The assay is described as follows: Acetylcholinesterase (AChE) small molecule antagonists: enzyme-based qHTS assay (AID 1347397). Also: nearly all actives have a fitted effect of over 55% in size. The settings on record: Potency: AChE enzyme activity inhibition; outcome: AChE enzyme activity inhibition. In short, it runs like this:
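Absorbance-based detection of thiocholine with DTNB served as the read-out. Recombinant human AChE was exposed to compound for 30 min at RT before a 10 min RT incubation with acetylthiocholine.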

Assay [3] has the same target. The assay is described as follows: Acetylcholinesterase (AChE) small molecule antagonists: fluorescence cell-based qHTS assay (AID 1347398). Also: nearly all actives have a fitted effect of over 50% in size. Also: potency is read from the fitted curve at half-maximal effect. As to conditions: Potency: AChE activity; outcome: AChE activity. An outline of the steps:
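Fluorimetric cell-based assay: intact SH-SY5Y cells, 30 min compound preincubation at 37 C, acetylthiocholine substrate with thiol probe Thiolite Green, 40 min RT development, fluorescence 490/520 nm.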

The target is the same in assay [4]. The assay is described as follows: Acetylcholinesterase (AChE) small molecule antagonists: enzyme-based qHTS assay with human liver microsomes (AID 1347399). Also: nearly all actives have a fitted effect of over 60% in size. As to conditions: Potency: qHTS inhibition; outcome: qHTS inhibition. In short, it runs like this: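 Recombinant human AChE (50 mU/mL in the enzyme mix) and human liver microsomes (0.25 mg/mL final) were preincubated with compound and NADPH (0.25 mg/mL final) for 30 min at 37 C. Acetylthiocholine/DTNB was then added; thiocholine was read colorimetrically after 10 min at room temperature.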

Values joined by “and” are separate entries in the source; they are usually repeats but may differ in a detail not shown here. Equal values may be shown once. Values without a mark were called inactive. Records with an inconclusive call do not appear. Active and inactive are the calls of the source. Calls follow the shape of the full dose curve.
% is scaled to controls: 0 for no effect and ±100 for the full control effect.

Acetylcholinesterase (Homo sapiens), sequence (P22303 whole entry, looked up): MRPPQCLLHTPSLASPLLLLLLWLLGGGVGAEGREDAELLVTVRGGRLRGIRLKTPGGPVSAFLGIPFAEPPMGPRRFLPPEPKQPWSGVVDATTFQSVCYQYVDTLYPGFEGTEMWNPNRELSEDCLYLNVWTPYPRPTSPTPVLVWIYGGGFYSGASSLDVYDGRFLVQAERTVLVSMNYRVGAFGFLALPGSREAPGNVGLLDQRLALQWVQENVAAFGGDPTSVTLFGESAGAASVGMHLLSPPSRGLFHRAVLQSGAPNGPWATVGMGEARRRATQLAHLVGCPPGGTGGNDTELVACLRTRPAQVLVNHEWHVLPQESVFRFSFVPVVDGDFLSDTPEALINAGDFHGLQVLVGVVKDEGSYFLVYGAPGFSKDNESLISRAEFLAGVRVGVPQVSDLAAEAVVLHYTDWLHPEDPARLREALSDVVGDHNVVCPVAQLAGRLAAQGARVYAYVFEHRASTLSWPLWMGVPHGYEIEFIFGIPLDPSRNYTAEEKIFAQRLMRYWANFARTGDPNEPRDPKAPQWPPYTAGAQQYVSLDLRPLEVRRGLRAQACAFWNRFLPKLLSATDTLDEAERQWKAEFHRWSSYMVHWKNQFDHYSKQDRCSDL

Turning to `CN(C)/N=N/c1nc[nH]c1C(N)=O`, the Potency entry in assay [1], in assay [2], in assay [3] and in assay [4] was “inactive” each time.
For `Cc1cc2nc3c(=O)[nH]c(=O)nc-3n(C[C@H](O)[C@H](O)[C@H](O)CO)c2cc1C`, the Potency in assay [1] was 35.2 µM (active) and 33 µM (active). The Potency result in assay [2], in assay [3] and in assay [4] was “inactive” throughout.
Consider `C=CCOC(=O)CC(C)C`, for which the Potency result in assay [1], in assay [2], in assay [3] and in assay [4] was “inactive” in each case.
`CC(C)(C)CC(C)(C)c1ccc(O)c(Cc2ccc(Cl)cc2Cl)c1`: the Potency entry in assay [1], in assay [2], in assay [3] and in assay [4] was “inactive” throughout.
`NC(=S)NC(N)=S`: the Potency result in assay [1], in assay [2], in assay [3] and in assay [4] was “inactive” in each case.
Turning to `O=C1NCCN1CCO`, the Potency result in assay [1], in assay [2], in assay [3] and in assay [4] was “inactive” each time.
`NS(=O)(=O)c1ccc(NC(=O)CCC(=O)O)cc1`: the Potency result in assay [1], in assay [2], in assay [3] and in assay [4] was “inactive” throughout.
Regarding `C/C=C/C(=O)C1=C(C)CCCC1(C)C`, the Potency result in assay [1], in assay [2], in assay [3] and in assay [4] was “inactive” in each case.
Consider `O=C(O)CCNC(=O)c1ccccc1`, for which the Potency entry in assay [1], in assay [2], in assay [3] and in assay [4] was “inactive” throughout.
Regarding `CCC(O)OCCCOC` (stereo not given), the Potency result in assay [1], in assay [2], in assay [3] and in assay [4] was “inactive” in each case.
For the molecule `CC(C)=CC1CC(C)CCO1` (stereo not given), the Potency entry in assay [1], in assay [2], in assay [3] and in assay [4] was “inactive” each time.
For `O=Cc1ccccc1[N+](=O)[O-]`, the Potency entry in assay [1], in assay [2], in assay [3] and in assay [4] was “inactive” throughout.
Consider `c1ccc2sc(SSN3CCOCC3)nc2c1`, for which the Potency entry in assay [1], in assay [2], in assay [3] and in assay [4] was “inactive” each time.
With `COS(=O)(=O)C(F)(F)F`, the Potency entry in assay [1], in assay [2], in assay [3] and in assay [4] was “inactive” each time.
Turning to `CCCCOCC(C)O` (stereo not given), the Potency result in assay [1], in assay [2], in assay [3] and in assay [4] was “inactive” each time.
`O=[N+]([O-])c1ccc(/C=C/c2ccc([N+](=O)[O-])cc2S(=O)(=O)O)c(S(=O)(=O)O)c1`: the Potency result in assay [1], in assay [2], in assay [3] and in assay [4] was “inactive” each time.
As for `NC(=O)c1cccnc1`, the Potency entry in assay [1], in assay [2], in assay [3] and in assay [4] was “inactive” in each case.
As to `CNC(=O)c1cc(Oc2ccc(NC(=O)Nc3ccc(Cl)c(C(F)(F)F)c3)cc2)ccn1`, the Potency result in assay [1], in assay [2], in assay [3] and in assay [4] was “inactive” throughout.
For `CCOC(=O)c1cccc(N)c1`, the molecule was classed as inactive in assay [1], in assay [2], in assay [3] and in assay [4].
On to `C[C@]12CCC(=O)C=C1CC[C@@H]1[C@@H]2CC[C@@]2(C)[C@H]1CC[C@]2(O)C(=O)CO`, for which the Potency result in assay [1], in assay [2], in assay [3] and in assay [4] was “inactive” each time.
In the case of `CC(C)CCCC(C)CCCC(C)CCCCC(C)CCCC(C)CCCC(C)C` (stereo not given), the Potency result in assay [1], in assay [2], in assay [3] and in assay [4] was “inactive” throughout.
As to `CCCCOC(=O)CCC(C)=O`, the Potency entry in assay [1], in assay [2], in assay [3] and in assay [4] was “inactive” in each case.
On to `Cc1cc(NC(=O)C2=C(O)c3ccccc3S(=O)(=O)N2C)no1`, for which the Potency entry in assay [1], in assay [2], in assay [3] and in assay [4] was “inactive” throughout.
`BrCc1cccc(Oc2ccccc2)c1`: the Potency entry in assay [1], in assay [2], in assay [3] and in assay [4] was “inactive” in each case.
Consider `COC(=O)/C=C/c1ccccc1`, for which the Potency entry in assay [1], in assay [2], in assay [3] and in assay [4] was “inactive” throughout.
In the case of `C=CC(=O)OCCOCCOCCOCCOC(=O)C=C`, the Potency entry in assay [1], in assay [2], in assay [3] and in assay [4] was “inactive” in each case.
As for `CCCCCC(CC)OC(=O)CCCOc1ccc(Cl)cc1Cl` (stereo not given), the Potency entry in assay [1], in assay [2], in assay [3] and in assay [4] was “inactive” throughout.
Regarding `Cc1cccc(C)c1C`, the Potency entry in assay [1], in assay [2], in assay [3] and in assay [4] was “inactive” each time.
Turning to `CC(=O)c1ccc([N+](=O)[O-])cc1`, the Potency entry in assay [1], in assay [2], in assay [3] and in assay [4] was “inactive” each time.
For the molecule `CCCCCCCCCCCCCCCCCBr`, the activity, negative = inhibition in assay [1] is 0.585% [at 23.6 µM]. The activity change, negative = inhibition is 1.09% [at 23.6 µM] in assay [2], -1.4% [at 23.8 µM] in assay [3] and -2.26% [at 23.6 µM] in assay [4].
On to `O=[N+]([O-])c1ccc(Oc2ccc([N+](=O)[O-])cc2)cc1`, for which the Potency result in assay [1], in assay [2], in assay [3] and in assay [4] was “inactive” each time.
`COc1c2ccoc2cc2oc(=O)ccc12`: the Potency result in assay [1], in assay [2], in assay [3] and in assay [4] was “inactive” throughout.
Turning to `O=S(=O)(O)c1ccc(Cl)cc1`, the Potency entry in assay [1], in assay [2], in assay [3] and in assay [4] was “inactive” in each case.
For the molecule `O=Cc1ccc(Cl)c(Cl)c1`, the Potency entry in assay [1], in assay [2], in assay [3] and in assay [4] was “inactive” each time.
In the case of `COc1ccc2c(c1)CCCC2=O`, the Potency entry in assay [1], in assay [2], in assay [3] and in assay [4] was “inactive” throughout.
Regarding `CC(C)(C)CC(C)(C)c1ccccc1O`, the Potency entry in assay [1], in assay [2], in assay [3] and in assay [4] was “inactive” in each case.
As to `CCCCNCC`, the Potency entry in assay [1], in assay [2], in assay [3] and in assay [4] was “inactive” throughout.
Turning to `CCN(CC)c1ccc(C=O)c(O)c1`, the Potency is 39.9 µM (active) in assay [1] and 35.6 µM (active) in assay [3]. For the same molecule, the Potency entry in assay [2] and in assay [4] was “inactive” throughout.
As to `O=S(=O)(Oc1ccc(Cl)cc1Cl)c1ccccc1`, the Potency result in assay [1], in assay [2], in assay [3] and in assay [4] was “inactive” in each case.
Regarding `CC(=O)c1nccs1`, the Potency result in assay [1], in assay [2], in assay [3] and in assay [4] was “inactive” in each case.
With `CCC/C=C(\C=O)CC`, the Potency entry in assay [1], in assay [2], in assay [3] and in assay [4] was “inactive” each time.
As to `COc1cc(/C=C/c2ccccc2)oc(=O)c1`, the Potency entry in assay [1], in assay [2], in assay [3] and in assay [4] was “inactive” in each case.
`CC1(C)[C@H]2CC[C@]1(C)C(=O)C2`: the Potency entry in assay [1], in assay [2], in assay [3] and in assay [4] was “inactive” each time.
As to `CC(Oc1cc(Cl)ccc1Cl)C(=O)O` (stereo not given), the Potency result in assay [1], in assay [2], in assay [3] and in assay [4] was “inactive” in each case.
In the case of `CCN(CC)CC(=O)Nc1c(C)cccc1C(=O)OC`, the Potency result in assay [1], in assay [2], in assay [3] and in assay [4] was “inactive” each time.
As for `O=c1[nH]c(=O)n([C@H]2CCCO2)cc1F`, the Potency entry in assay [1], in assay [2], in assay [3] and in assay [4] was “inactive” in each case.
Consider `CCCc1ccc(OCC(=O)N2CCN(C(=O)COc3ccc(CCC)cc3OC)CC2)c(OC)c1`, for which the Potency entry in assay [1], in assay [2], in assay [3] and in assay [4] was “inactive” throughout.
On to `CCCCC(CC)COCCCN` (stereo not given), for which the Potency entry in assay [1], in assay [2], in assay [3] and in assay [4] was “inactive” each time.
Consider `CCOc1ccc(OCC)c(Cl)c1`, for which the Potency entry in assay [1], in assay [2], in assay [3] and in assay [4] was “inactive” throughout.
For `OC[C@H](Cc1cccc(O)c1)[C@H](CO)Cc1cccc(O)c1`, the Potency result in assay [1], in assay [2], in assay [3] and in assay [4] was “inactive” throughout.
On to `C=CCCCCCCCCCCCCCCCC`, for which the activity, negative = inhibition in assay [1] is 2.13% [at 10.5 µM]. In addition, the results for the activity change, negative = inhibition in assay [2], in assay [3] and in assay [4] were -0.28% [at 10.5 µM], 3.23% [at 10.5 µM] and -0.261% [at 10.5 µM], respectively.
As for `C[C@H]1C[C@H]2[C@@H]3CCC4=CC(=O)C=C[C@]4(C)[C@@]3(F)[C@@H](O)C[C@]2(C)[C@@]1(O)C(=O)CO`, the Potency entry in assay [1], in assay [2], in assay [3] and in assay [4] was “inactive” each time.
As to `CCCCCCCCCCCCCC(=O)OC(C)C`, the Potency entry in assay [1], in assay [2], in assay [3] and in assay [4] was “inactive” throughout.
As for `O=c1[nH]cccc1O`, the Potency entry in assay [1], in assay [2], in assay [3] and in assay [4] was “inactive” in each case.
With `C/C=C/C=C/CCCCCCCO`, the Potency result in assay [1], in assay [2], in assay [3] and in assay [4] was “inactive” throughout.
In the case of `O=C(O)Cn1cnnn1`, the Potency result in assay [1], in assay [2], in assay [3] and in assay [4] was “inactive” in each case.
With `CCC(=O)OC/C=C/c1ccccc1`, the Potency result in assay [1], in assay [2], in assay [3] and in assay [4] was “inactive” each time.
Regarding `CCC(C)OC(=O)N1CCCCC1CCO` (stereo not given), the Potency result in assay [1], in assay [2], in assay [3] and in assay [4] was “inactive” in each case.
Turning to `CC(=O)Nc1ccc(S(=O)(=O)Nc2ccc([N+](=O)[O-])cc2)cc1`, the Potency result in assay [1], in assay [2], in assay [3] and in assay [4] was “inactive” in each case.
`CCO[Si](CC(C)C)(OCC)OCC`: the Potency result in assay [1], in assay [2], in assay [3] and in assay [4] was “inactive” throughout.
